This is a sample that favours compounds with a hit; in the whole collection about 7.5% have one here.
FLuc modulator – qHTS profiling assay for firefly luciferase inhibitor/activator using purifed enzyme and Km concentrations of substrates (counterscreen for miR-21 project); Luciferin 4-monooxygenase (Photinus pyralis), P08659; purified FLuc, Km substrates, luminescence inhibition; Potency, µM (doses to about 57.5 µM), for inactives: top-dose activity change, negative = inhibition, most hits filed as inhibitors; 360,000 compounds, 6.9% hits; AID 588342, 2011;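 further: plate controls were vehicle for no effect and reference inhibitor for full effect; nearly all actives have a fitted effect of over 55% in size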
Target sequence (P08659 whole entry, looked up): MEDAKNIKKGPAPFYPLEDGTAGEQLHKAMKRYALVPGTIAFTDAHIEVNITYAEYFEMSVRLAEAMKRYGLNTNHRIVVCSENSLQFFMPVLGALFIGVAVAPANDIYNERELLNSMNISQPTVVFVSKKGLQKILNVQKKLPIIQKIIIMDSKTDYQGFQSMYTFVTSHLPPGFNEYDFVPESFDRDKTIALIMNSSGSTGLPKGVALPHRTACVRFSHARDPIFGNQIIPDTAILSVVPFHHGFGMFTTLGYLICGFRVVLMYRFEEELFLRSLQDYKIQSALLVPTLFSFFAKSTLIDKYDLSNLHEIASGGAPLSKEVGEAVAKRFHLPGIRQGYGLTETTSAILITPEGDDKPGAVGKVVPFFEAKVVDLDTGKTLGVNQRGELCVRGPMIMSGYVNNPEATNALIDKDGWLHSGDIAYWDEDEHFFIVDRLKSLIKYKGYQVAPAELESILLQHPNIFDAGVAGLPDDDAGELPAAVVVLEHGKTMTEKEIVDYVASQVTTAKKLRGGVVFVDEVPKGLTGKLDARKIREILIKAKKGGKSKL
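Biochemical qHTS of compounds, final roughly 60 µM downward over six points, against 10 nM purified firefly luciferase using Km concentrations of substrates (10 uM D-luciferin, 10 uM ATP) in Tris acetate pH 7.5 buffer; luminescence output.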
Rab9 prom act – qHTS Assay for Rab9 Promoter Activators | Huh7 Rab9 promoter-luciferase reporter, luminescence, 24 h | Potency, µM (series often up to 9.22 µM), inactives show at the top dose activation, negative = inhibition, hits mostly activators | 320,000 compounds, 2.8% hits; further: % of control where 0% means no effect; nearly all actives have a fitted effect of over 60% in size
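Quantitative HTS format; Huh7 Rab9-luciferase reporter cells (1500/well) receive compound 2 h post-plating, incubate 24 h at 37 °C, then get luciferase reagent for 10 min before luminescence reading.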
ELG1 genotoxic – qHTS screen for small molecules that induce genotoxicity in human embryonic kidney (HEK293T) cells expressing luciferase-tagged ELG1 | AID 504466, 2011 | HEK293T ELG1-luciferase reporter, luminescence, 16 h | Potency, µM (titrated, usually from 46 µM), without a hit: top-dose activity change, positive = activation, most hits filed as activators | 330,000 compounds, 1.3% hits; further: % of control where 0% means no effect; nearly all actives have a fitted effect of over 60% in size
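16 hr compound incubation (37 °C, 5% CO2) of HEK293T cells carrying luciferase-tagged ELG1; luciferase then measured by ONE-Glo luminescence after 30 min at RT.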
NPC1 prom act – qHTS Assay for NPC1 Promoter Activators; 320,000 compounds, 2.4% hits; Huh7 NPC1 promoter luciferase reporter, 24 h; Potency, µM (titrated, usually from 9.22 µM), without a hit: at the top dose activation, usual class: activators; further: % of control where 0% means no effect; nearly all actives have a fitted effect of over 60% in size
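Luminescence from an NPC1 promoter-driven luciferase reporter in stably transfected Huh7 cells was measured after 24 h compound treatment at 37 °C, followed by 10 min ambient incubation with luciferase detection reagent.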
SMN2 splice up – qHTS Assay for Enhancers of SMN2 Splice Variant Expression; Potency, µM (doses to about 46.1 µM), without a hit: at the top dose activity change, positive = activation, actives largely listed as activators; HEK293 SMN2-luciferase splicing reporter, luminescence, 30-36 h; 210,000 compounds, 2.8% hits; further: % of control where 0% means no effect; nearly all actives have a fitted effect of over 55% in size
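qHTS luciferase splicing reporter: luminescence rises when SMN2 exon 7 is included in transfected HEK293 cells. Compound exposure lasted 30-36 h at 37C, with 4.5 mM final sodium butyrate as control, followed by a ONE-Glo read.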
The depositor's hits bear a star; ? = inconclusive; . = not tested or not shown; ! = not confirmed by another sample. The call rests on the fitted dose curve; in most records, active means well fitted curve in the direction sought with a large enough effect; inconclusive means small, poorly fitted or top-dose-only effect, or another doubt; inactive means no such curve, though single readings can be large; an effect the other way counts as inactive or inconclusive. Potency means the concentration at half of the fitted maximal effect.

SMILES	FLuc modulator	Rab9 prom act	ELG1 genotoxic	NPC1 prom act	SMN2 splice up
COc1cccc(/C=N/NC(=O)CC(C)O)c1OC/C=C/c1ccccc1 (stereo not given)	-4.9%	-3.2%	-9.1%	-0.9%	.
O=C(CSc1ncnc2nc[nH]c12)c1ccccc1	21.3µM*	3.98µM*	0.8%	2.82µM*	11.2µM*!
COc1ccc(/C=N/c2nc3ccccc3n2C)cc1OC	0.757µM*	-4.1%	-2.6%	0.6%	-21.2%
CC1SC(C)C(=O)N(CC(=O)NC2CCCCC2)C1=O (stereo not given)	-2.8%	-1.8%	-0.7%	-0.2%	5.4%
CCn1c(O)c(C=NC2CCCC(C)C2C)sc1=S (stereo not given)	15.1µM*	?	?	?	.
COc1ccc2c(c1)CC(C(=O)Nc1cc(Cl)ccc1C)CO2 (stereo not given)	-1.7%	.	.	.	.
Cn1ncc2c(O/N=C(\N)c3ccc(C(C)(C)C)cc3)ncnc21	15.1µM*	-41.4%	-22.3%	-43.2%	.
COc1cccc(CN(C)Cc2c(O)ccc3ccccc23)c1	10.7µM*	-0.3%	0.0%	3.0%	.
O=C(Nc1cccc(Cl)c1)NC1CCCCC1	?	?	8.3%	?	28.9%
COc1ccc(NS(=O)(=O)c2cc3c4c(c2)CCN4C(=O)CC3)cc1OC	-1.2%	-6.4%	-0.1%	-3.9%	.
COc1ccc(-c2nsc3c(N4CCN(S(=O)(=O)c5ccccc5)CC4)ncnc23)cc1	-0.5%	-7.7%	4.1%	-3.4%	-18.4%
Cc1cccc(C(=O)NNC(=O)c2ccccc2C)c1	?	4.7%	6.1%	6.4%	11.7%
O=C(COc1ccccc1Cl)Nc1nnc(S(=O)(=O)N2CCCC2)s1	-4.3%	-2.7%	0.1%	-6.9%	.
C[N+](C)(C)CCC(=O)c1cccc2ccccc12	.	.	.	.	-16.1%
O=C(NCCc1ccccc1)C(=O)Nc1ccc2c(c1)OCCO2	-6.5%	25.8%	?	29.5%	20.5%
CCCc1cc(NCCCn2ccnc2)n2nc(C)c(-c3ccccc3)c2n1	5.3%	1.0%	-3.6%	-10.0%	.
Cc1cc(OCC(=O)N(C)C2CCCCC2)cc(C)c1Cl	?	1.6%	?	12.1%	22.9%
Cc1ccc(C(=O)O/N=C(\N)c2ccccn2)cc1C	0.0953µM*	0.501µM*	0.326µM*	0.316µM*	.
Cc1ccc(NC(=O)Cn2c(-c3ccc4c(c3)OCO4)cn(-c3ccccc3)c2=O)cc1	12µM*	.	.	.	?
CC(C)(C)NC(=O)NC(=O)COC(=O)CCC1CCCC1	-2.4%	0.4%	0.4%	1.5%	.
Cc1ccc(CN2CCNC(=O)C2CC(=O)N(C)C2CCOCC2)cc1 (stereo not given)	1.7%	12.0%	-2.2%	-2.3%	.
COc1ccc(CNC(=O)Cn2nc(C(F)(F)F)c3c2CCC3)cc1	1.0%	-1.3%	-5.6%	5.6%	11.2µM*
COc1cc(Cl)ccc1OCc1cc(C(=O)NCCCN2CCCC2=O)no1	21.3µM*	3.7%	1.1%	3.0%	.
COc1ccc(Oc2ccc(/C=C/C(=O)c3ccc(O)cc3)cc2[N+](=O)[O-])cc1	23.9µM*	-8.9%	-14.9%	-0.7%	-103.5%
O=C(NCCc1c[nH]c2ccccc12)/C(=C\c1cccs1)NC(=O)c1ccccc1	3.0%	-0.6%	-3.8%	-3.9%	3.5%
SMILES	FLuc modulator	Rab9 prom act	ELG1 genotoxic	NPC1 prom act	SMN2 splice up
Cn1c2ccccc2c(=O)c2cc(C#Cc3ccc(N)cc3)ccc21	6.01µM*	?	6.2%	?	.
COc1ccc(S(=O)(=O)NCCc2csc3nc(-c4ccc(OC)c(OC)c4)nn23)cc1C	-14.5%	.	.	.	.
COc1cc(/C=N/NC(=O)c2ccncc2)ccc1OC(=O)c1ccccc1Cl	?	-11.7%	-2.9%	-6.2%	-0.6%
NC(=O)[C@H]1CC2(CC(c3cccc(NC(=O)COc4ccc(Cl)cc4)c3)=NO2)CN1C(=O)C(c1ccccc1)c1ccccc1 (stereo not given in full)	?	-14.6%	-9.1%	-7.6%	.
CCOc1ccc(C(=O)/C=C/c2cc(OC)c(OC)c(OC)c2)cc1	?	-15.5%	-8.8%	-7.2%	-57.0%
COc1ccccc1CC(=O)NCc1csc(-c2cccs2)n1	16.9µM*	?	16.1%	?	.
